The campaign covered roughly 330,000 compounds. About 4,200 (1.3%) were called active. Not shown: some 6% with an inconclusive outcome. The call rests on the fitted dose curve; in most records, active means well fitted activation curve with a large enough effect; inconclusive means small, poorly fitted or top-dose-only effect; inactive means no such curve, though single readings can be large or run the other way. What follows is part of a selection rich in actives, with near analogues and random picks from the rest. A call without a number means that no potency is given here.
Potency means the concentration at half of the fitted maximal effect.

This test in a line: qHTS screen for small molecules that induce genotoxicity in human embryonic kidney (HEK293T) cells expressing luciferase-tagged ELG1. Further: nearly all actives have a fitted effect of over 60% in size. The following applies: HEK293T ELG1-luciferase reporter, luminescence, 16 h; series mostly up to 46 µM. The gist of the method:
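HEK293T cells expressing luciferase-tagged ELG1 were exposed to compound or DMSO vehicle for 16 hr at 37 °C and 5% CO2. Luciferase activity was then measured with ONE-Glo after 30 min at room temperature.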
Background: qHTS replaces the single test concentration by a dilution series.
`CC1CC(=NNC(=O)C2COc3ccccc3O2)CC(C)(C)C1` (configuration not stated): the Potency entry was “inactive”.
Then `Nc1ncc(-c2cc3ccccc3oc2=O)s1`, with 2.59 µM (active).
The entry for `CC(=O)Nc1ccc(NC(=S)NC(=O)/C=C/c2ccccc2)cc1` is “inactive”; for `Clc1ccc(-c2csc(-c3ccncc3)n2)cc1` it is “inactive”.
Then `CCCc1cc(C(=O)Nc2ccc(Cl)cn2)cs1`, with 2.31 µM (active); and `O=C(CCCOc1ccccc1)NNC(=O)c1ccc(Cl)cc1`, with “inactive”.
In the case of `COc1ccc(CCNC(=O)COC(=O)c2ncc(Cl)c(Cl)c2Cl)cc1OC`, the Potency result is “inactive”.
The entry for `Cc1onc(-c2c(F)cccc2Cl)c1C(=O)OCC(=O)N1C(C)CCCC1C` (configuration not stated) is “inactive”.
`O=C(c1ccc(S(=O)(=O)NCc2ccco2)cc1)N1CCN(c2ccccc2)CC1`: the Potency result was “inactive”.
Then `Cc1ccc(-c2csc(NC3OC(=O)c4ccccc43)n2)cc1` (configuration not stated), with “inactive”; and `O=C(c1cnn(-c2ccc(Cl)cc2)c1)c1ccccc1O`, with 7.3 µM (active).
As for `CCCCC(=O)Nc1ccc(C(=O)Nc2cc(C(F)(F)F)ccc2Cl)cc1`, the Potency result was “inactive”.
Then `O=C1CN(C(=O)COC(=O)/C=C/c2ccc(F)cc2)c2ccccc2N1`, with “inactive”.
Then `Cc1noc(C)c1C(=O)OC(C)C(=O)Nc1ccc2c(c1)OCO2` (configuration not stated), with “inactive”; and `CC(OC(=O)c1ccc([N+](=O)[O-])cc1)C(=O)NCC1CCCCC1` (configuration not stated), with “inactive”.
For the compound `C[C@]12c3[nH]c4ccc(Cl)cc4c3CCN1C(=O)[C@@H](CC(=O)NCCCn1ccnc1)C[C@@H]2C(=O)N1CCOCC1`, the Potency result was “inactive”.
The entry for `O=C(COc1ccc([N+](=O)[O-])cc1Cl)Nc1ccc2[nH]c(=O)[nH]c2c1` is “inactive”; for `CCCCCCCCC(=O)NCCOc1ccccc1` it is “inactive”.
The figure for `COC(=O)c1ccc(CNC(=O)c2ccc3oc(C(C)C)nc3c2)cc1` is 20.6 µM (active); for `CSCC[C@H](NC(=O)OC(C)(C)C)C(=O)N/N=C/c1cc2ccc(C)cc2nc1Cl` it is “inactive”; for `COc1ccc(S(=O)(=O)N(C)C)cc1NC(=O)CSc1ncccn1` it is “inactive”.
For the compound `Cc1ccc(CNC(=O)Cn2cnc3c(NCc4ccccc4)ncnc32)o1`, the Potency result is “inactive”.
The entry for `CCCc1cc(C(=O)Nc2ccc(C(=O)OC)cc2)cs1` is “inactive”; for `CCC(C)c1ccc(NC(=O)COC(=O)C2CCCC2)cc1` (configuration not stated) it is “inactive”; for `Cc1ccc(-c2nc(-c3ccncc3)no2)c(C)c1` it is 20.6 µM (active).
The entry for `CCC1C/C(=C/c2cccs2)C(=O)/C(=C/c2cccs2)C1` (configuration not stated) is “inactive”.
Then `C=CC[C@@H](CC(=O)NCCO)C(=O)N[C@H](C)COC(=O)[C@@H](CC=C)CC(=O)OC(C)(C)C`, with “inactive”; and `CN(C)C(=O)CCc1ccc2c3c([nH]c2c1)[C@]1(CCc2ccccc2)[C@@H](C(=O)N2CCCCC2)C[C@H](CC(=O)NCCC2=CCCCC2)C(=O)N1CC3`, with “inactive”.
Consider `Clc1ccc(-n2nnnc2-c2cnc(-c3ccccn3)nc2-c2cccs2)cc1`, for which the Potency entry is “inactive”.
Consider `CCc1noc(C)c1C(=O)Nc1nc(-c2ccccc2)cs1`, for which the Potency entry is “inactive”.
The entry for `O=C(CCNC(=O)c1ccccc1Cl)NCc1ccco1` is “inactive”.
The figure for `CN1CCN(c2ccc(NC(=O)c3ccccc3)cc2)CC1` is 10.3 µM (active); for `Cc1ccc(S(=O)(=O)NCCC(=O)Nc2ccc(C)c(Cl)c2)cc1C` it is “inactive”; for `Cc1ccc(N2CCN(/N=C/c3cccs3)CC2)cc1` it is “inactive”.
Then `COc1ccc2c(c1OC)C(=O)c1ccccc1C2=O`, with 5.17 µM (active); and `COc1ccc(S(=O)(=O)N(C)C[C@H]2Oc3c(NC(=O)Nc4ccc5c(c4)OCO5)cccc3C(=O)N([C@H](C)CO)C[C@@H]2C)cc1`, with “inactive”.
Turning to `O=C(c1ccc(F)cc1)n1cc(C(=S)N2CCOCC2)c2ccccc21`, the Potency result was “inactive”.
On to `O=C(COC(=O)/C=C/c1cccc(Cl)c1)NCc1cccs1`, for which the Potency result was “inactive”.
Then `Cn1c(SCC(=O)N2CCCC2)nnc1-c1cccs1`, with “inactive”; and `Fc1ccc2nc(N3CCCCC3)sc2c1`, with 7.31 µM (active).
Then `CCCCNc1c(-c2ccc(OC)c(Sc3ccc(OC)cc3)c2)nc2ccc(Cl)cn12`, with “inactive”.
The entry for `CC(C)c1nc2cc(C(=O)NC(C)c3cnn(C)c3)ccc2o1` (configuration not stated) is “inactive”; for `O=C(COC(=O)c1cc[n+]([O-])cc1)Nc1ccc(Cl)c(C(F)(F)F)c1` it is “inactive”.
Turning to `CN(Cc1cccnc1)C(=O)c1cc(COc2ccc3ncccc3c2)on1`, the Potency entry is “inactive”.
Then `COc1ccc(NC(=S)N2N=CCC2c2ccccc2)cc1` (configuration not stated), with 4.11 µM (active); and `COc1ccc(-c2noc(CCC(=O)N3CCN(c4cccc(C)c4)CC3)n2)cc1`, with “inactive”; and `CC1CCCCC12NC(=O)N(CC(=O)N1CCN(c3ccccc3)CC1)C2=O` (configuration not stated), with “inactive”.
The entry for `O=C(NCCS(=O)(=O)NCc1ccc(F)cc1)c1ccccc1` is “inactive”; for `CCc1ccc(NC2Nc3cc(C)nn3S2)cc1` (configuration not stated) it is 9.2 µM (active); for `COc1cccc(-c2nnc(SCCOc3ccc4c(C)cc(=O)oc4c3)o2)c1` it is “inactive”.
In the case of `C=CCn1c(SCc2c(C)noc2C)nc2sc3c(c2c1=O)CCC(C)C3` (configuration not stated), the Potency entry was “inactive”.
The entry for `Cc1nc2cc(NCc3cccs3)ccc2n1C` is “inactive”.
The entry for `CC(=O)c1ccc(NC(=O)CSc2nc3ccccc3c(=O)n2CCCN2CCOCC2)cc1` is “inactive”; for `CCCCNS(=O)(=O)CCNCc1ccccc1OC` it is “inactive”; for `CC(C)C(=O)Nc1ccc2c(c1)oc1ccccc12` it is 4.11 µM (active).
The entry for `CCCOc1ccccc1-c1nc(SCCC(=O)O)n[nH]1` is “inactive”; for `O=C(CCc1ccccc1)Nc1cccc(-c2nnc(-c3ccco3)o2)c1` it is “inactive”.
Take `Cc1csc(NC(=O)c2ccc(-c3ccc(Cl)cc3Cl)o2)n1`: the Potency entry was “inactive”.
Then `COc1ccc2oc(=O)c(C(=O)N3CCCC3)cc2c1`, with “inactive”; and `COc1cc(OC)cc(C(=O)NCC(=O)OCC(=O)NC(C)CCc2ccccc2)c1` (configuration not stated), with “inactive”.
Then `CCOC(=O)C1=CN(Cc2ccc(Br)cc2)S(=O)(=O)N(C)C1C` (configuration not stated), with “inactive”.
The entry for `COc1cccc(-c2cc(C(=O)N3CCN(c4ccccc4OC)CC3)no2)c1` is “inactive”; for `O=C(CSCc1ccccc1)N1CCc2ccccc21` it is 2.59 µM (active); for `COc1cc(/C=N\Nc2nc(-c3cccs3)c(NC(C)=O)s2)ccc1O` it is “inactive”.
On to `Cc1ccc2nc(-c3ccc(SCC(=O)Nc4cc(C)on4)nc3)[nH]c2c1`, for which the Potency was 1.84 µM (active).
Then `O=C(COC(=O)CNC(=O)c1ccccc1F)NCC(F)(F)F`, with “inactive”; and `O=C(Nc1cccnc1Cl)c1cc(-c2cccc(Cl)c2)on1`, with “inactive”.
For the compound `CC(=O)Nc1cccc(-c2cnc3ccccc3n2)c1`, the Potency is 10.3 µM (active).
Then `O=C(COC(=O)c1ccccc1)Nc1ccccc1Sc1ccccc1`, with “inactive”; and `Cc1noc(C)c1COc1ccc(C(=O)NCCOc2ccccc2)cc1`, with “inactive”; and `COc1cc(OC)cc(-c2sc3ccc(OC)cc3c2-c2ccc3cc[nH]c3c2)c1`, with “inactive”.
The figure for `CC(=O)Nc1cccc(C(=O)OCC(=O)NCc2cc(C)c(O)c(C)c2)c1` is 14.6 µM (active); for `COc1ccc(C(=O)COC(=O)CN2C(=O)C3CC=CCC3C2=O)c(OC)c1` (configuration not stated) it is “inactive”.
The entry for `CCOC(=O)CCCCCC(=O)Nc1ccc2c(c1)CC(=O)N([C@@H](C)CO)C[C@H](C)[C@@H](CN(C)Cc1ccccc1)O2` is “inactive”; for `COc1cccc(C(=O)Nc2cccnc2)c1OC` it is “inactive”; for `Cc1ncc(CC(=O)n2cc(C(=O)c3cc(Cl)ccc3O)cn2)s1` it is “inactive”.
On to `O=C(CCNC(=O)c1ccccc1Cl)NN=Cc1ccco1`, for which the Potency entry is “inactive”.
The entry for `Cc1ccccc1NC(=O)NNC(=O)OC(C)(C)C` is “inactive”.
With `C=CCC[C@@H](Cc1ccc(F)cc1)C(=O)O[C@H](CNC(=O)[C@H](CC=C)CC(=O)N(CCO)Cc1ccccc1)c1ccccc1`, the Potency result was “inactive”.
As to `O=C(CSCc1ccc(Cl)cc1)N1CCN(Cc2ccc3c(c2)OCO3)CC1`, the Potency result was “inactive”.
Then `C=C(C)CSc1nnc(-c2ccc(C)cc2)n1N`, with 10 µM (active); and `COc1ccc(Br)cc1CN(C)C(=O)C1CC(=O)N(C2CCCC2)C1` (configuration not stated), with “inactive”; and `COc1ccc(S(=O)(=O)N(C)C[C@@H]2Oc3ccc(NS(=O)(=O)c4cn(C)cn4)cc3C(=O)N([C@@H](C)CO)C[C@@H]2C)cc1`, with “inactive”.
In the case of `Cc1ccc(C(=O)OCc2nc(N)nc(Nc3ccccc3C)n2)cc1`, the Potency entry was “inactive”.
Then `O=C(COc1ccccc1Cl)N1CCCCCCC1`, with “inactive”.
Then `CC(C)Sc1ncnc2c1cnn2-c1ccccc1`, with 8.2 µM (active).
Then `COc1ccc(-c2c(C#Cc3ccsc3)c3cc(-c4ccc(CN5CCOCC5)cc4)ccc3n2C)cc1`, with “inactive”.
Turning to `C=CC[C@@H](Cc1ccc(F)cc1)C(=O)OC[C@H]1CCCN1C(=O)[C@H](CC=C)CC(=O)N(CCO)Cc1ccccc1`, the Potency entry was “inactive”.
As for `COC(=O)c1ccc(CNC(=O)c2ccc(S(=O)(=O)N3CCCCCC3)cc2)cc1`, the Potency result is “inactive”.
The figure for `Cc1cc(C)nc(Nc2n[nH]c(-c3ccccc3N)n2)n1` is 2.31 µM (active).
For `COc1ccc(C(CC(=O)c2ccccc2)S(=O)(=O)c2ccccc2)cc1` (configuration not stated), the Potency is 18.4 µM (active).
The entry for `O=C(COC(=O)c1cccnc1Cl)NC(=O)NC1CCCCC1` is “inactive”; for `Cc1noc(C)c1C(=O)Nc1ccccn1` it is “inactive”; for `COc1cc(/C=N/N2CCN(c3ccccc3)CC2)ccc1OC(C)=O` it is “inactive”.
The entry for `CCOc1cccc(=O)c2c(C)n(CC3CCCO3)c(C)c12` (configuration not stated) is “inactive”; for `COC(=O)CCNc1ccc2c(c1)OCCO2` it is 9.2 µM (active).
Then `CC(C)(C)OC(=O)N/N=C/c1ccc(C(=O)O)cc1`, with “inactive”; and `Cc1ccc2cc(/C=N/NC(=O)[C@@H]3CCCN3)c(Cl)nc2c1`, with “inactive”.
Take `CCn1c(SCC(=O)Nc2ccc3c(c2)OCCO3)nnc1-c1ccncc1`: the Potency result is “inactive”.
The entry for `CC1CCCCC1NC(=O)Cn1cnc2c1c(=O)n(C)c(=O)n2C` (configuration not stated) is “inactive”; for `Cc1cc(OCc2cc(C(=O)NCc3cc(C(C)C)no3)no2)cc(C)c1Cl` it is 3.66 µM (active).
In the case of `O=C(Nc1cccc(S(=O)(=O)N2CCCCC2)c1)c1cncc(Br)c1`, the Potency result is “inactive”.

These data come from PubChem BioAssay AID504466 (National Center for Advancing Translational Sciences (NCATS), 2011).
